Screening data as filed in PubChem.
Most compounds without a hit are left out; they make up all but 7.3% or so of the library.
SMN2 splice up: enhancers of SMN2 splice variant expression; HEK293 SMN2-luciferase splicing reporter, luminescence, 30-36 h; Potency, µM (highest dose often 46.1 µM), actives largely listed as activators; hit rate 2.8% among 210,000; AID 1458; also: nearly all actives have a fitted effect of over 55% in size
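qHTS luciferase splicing reporter: luminescence rises when SMN2 exon 7 is included in transfected HEK293 cells. Compound exposure lasted 30-36 h at 37C, with 4.5 mM final sodium butyrate as control, followed by a ONE-Glo read.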
FLuc modulator: counter-screen for miR-21 project: firefly luciferase inhibitors or activators; P08659; purified FLuc, Km substrates, luminescence inhibition; Potency, µM (series often up to 57.5 µM), actives largely listed as inhibitors; hit rate 6.9% among 360,000; also: nearly all actives have a fitted effect of over 55% in size
Target sequence (P08659 whole entry, looked up): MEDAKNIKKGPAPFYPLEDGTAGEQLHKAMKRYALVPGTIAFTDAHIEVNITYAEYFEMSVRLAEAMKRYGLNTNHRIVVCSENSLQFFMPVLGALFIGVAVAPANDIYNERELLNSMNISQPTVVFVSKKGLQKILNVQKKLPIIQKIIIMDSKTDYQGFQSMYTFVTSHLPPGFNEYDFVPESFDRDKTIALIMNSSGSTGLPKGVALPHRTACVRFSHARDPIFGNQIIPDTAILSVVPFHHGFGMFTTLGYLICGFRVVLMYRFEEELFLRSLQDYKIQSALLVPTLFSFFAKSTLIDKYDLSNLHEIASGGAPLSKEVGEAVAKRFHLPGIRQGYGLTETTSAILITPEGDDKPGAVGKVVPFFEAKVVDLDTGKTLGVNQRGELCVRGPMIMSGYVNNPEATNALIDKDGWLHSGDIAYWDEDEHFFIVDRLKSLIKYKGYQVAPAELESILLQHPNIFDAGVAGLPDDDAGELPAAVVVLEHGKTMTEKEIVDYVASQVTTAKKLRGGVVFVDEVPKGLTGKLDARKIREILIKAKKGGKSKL
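Purified P. pyralis luciferase (10nM final) with 10uM D-luciferin and 10uM ATP (Km levels) in 50mM Tris acetate pH 7.5, 10mM Mg acetate, 0.01% Tween-20, 0.05% BSA; qHTS 6-point titration, ~60 µM downward; luminescence read.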
KinaseGlo FLuc: Kinase-Glo luciferase inhibition (counter-screen). Q27757. Potency, µM (top dose mostly 38.3 µM), hits mostly inhibitors. Kinase-Glo luciferase, ATP luminescence, 8 min. hit rate 0.28% among 200,000; also: nearly all actives have a fitted effect of over 60% in size
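Recombinant Kinase-Glo luciferase, 10 uM ATP (linear range), luciferin; imidazole pH 7.2 / KCl / MgCl2 / Tween / BSA buffer; 8 min RT; luminescence.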
NPC1 prom act: activates the NPC1 promoter. Potency, µM (top dose mostly 9.22 µM), actives largely listed as activators. hit rate 2.4% among 320,000. Huh7 NPC1 promoter luciferase reporter, 24 h; also: nearly all actives have a fitted effect of over 60% in size
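Luminescence read-out of NPC1 promoter-driven luciferase in stably transfected Huh7 cells; compounds delivered in DMSO and left 24 h at 37C, 5% CO2, qHTS titration format.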
Rab9 promoter act: activates the Rab9 promoter; Potency, µM (highest dose often 9.22 µM), usual class: activators; Huh7 Rab9 promoter-luciferase reporter, luminescence, 24 h; hit rate 2.8% among 320,000; also: nearly all actives have a fitted effect of over 60% in size
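Huh7 reporter line, Rab9 promoter upstream of luciferase. Compound exposure 24 h at 37 °C in reduced-serum medium with 10% FBS. Read-out: luminescence.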
ELG1 genotoxic: genotoxicity induction in ELG1-luciferase HEK293T cells | HEK293T ELG1-luciferase reporter, luminescence, 16 h | Potency, µM (highest dose often 46 µM), hits mostly activators | hit rate 1.3% among 330,000; also: nearly all actives have a fitted effect of over 60% in size
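Screening used a luciferase reporter fused to human ELG1 in HEK293T cells. Luminescence was read on a CCD plate imager after 16 hr exposure and 30 min ONE-Glo incubation.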
Hits are given with their value; . = inactive; ? = inconclusive; / = no result shown; [ ] = remark or other dose. Calls follow the shape of the dose curve; as a rule, active = well fitted curve in the direction sought with a large enough effect; inconclusive = small, poorly fitted or top-dose-only effect, or another doubt; inactive = no such curve, though single readings can be large; an effect the other way counts as inactive or inconclusive.

SMILES	SMN2 splice up	FLuc modulator	KinaseGlo FLuc	NPC1 prom act	Rab9 promoter act	ELG1 genotoxic
Cc1ccc(-c2nc(NCc3ccco3)n(S(C)(=O)=O)n2)cc1	?	/	.	.	.	.
Cn1ncc(C#N)c1NC(=O)c1cc(-c2ccccc2Cl)on1	.	27µM	.	.	.	.
CCCc1cc(C(=O)Nc2cccnc2)no1	.	15.1µM	?	.	.	?
COc1cccc(-c2nc(C=O)cs2)c1	.	.	.	.	.	.
Cc1c(C(=O)Oc2cccc3ccccc23)cnn1-c1ccccc1	?	9.5µM	.	.	?	8.9µM
COc1ccc(OC)c(Cc2nnc(CCC(=O)N3CCCCC3c3nccs3)o2)c1 (stereo unspecified)	/	23.9µM	.	?	3.55µM	?
Cc1cc(OCc2cc(C(=O)NC3CCC3)no2)cc(C)c1Cl	/	.	/	.	.	.
COc1ccc(NC(=O)CN2CCN(c3nc(-c4ccc(F)cc4)cs3)CC2)c(OC)c1	/	.	.	.	.	.
CCOc1ccc(/C=C2\SC(=S)N(CCC(=O)Nc3cccc(C(=O)O)c3)C2=O)cc1	/	2.13µM	/	.	?	?
Oc1oc(-c2ccccc2)nc1/C=N/c1ccccn1	/	.	.	.	.	.
CCSc1ccc(-c2ccco2)nn1	.	?	.	.	.	.
CN1CCN(CCCCOc2ccccc2C=O)CC1	.	.	.	.	.	.
Cc1ccc(-c2noc(CNc3ccccc3)n2)cc1	?	19µM	.	.	.	?
COc1ccc(C(=O)Nc2ccc(C(=O)NCCc3ccccc3)cc2)cc1	/	.	.	.	.	.
Nc1ccccc1NC(=O)c1ccccc1N	.	.	.	.	.	.
CCCn1c(O)c(N=Nc2ccc3ccccc3n2)c2ccccc21	?	8.49µM	.	1µM	0.708µM	?
Cc1ccc(-c2nn(-c3ccc(F)cc3)cc2C(=O)NCC2CCCO2)cc1 (stereo unspecified)	/	11µM	/	.	.	.
O=c1nc(/C=C/c2ccc(O)c(O)c2)oc2ccccc12	/	8.49µM	/	?	?	20.6µM
COc1cccc(C(=O)Oc2ccc3ccc(=O)oc3c2)c1	/	5.4µM	/	.	.	.
CCCc1cc(C(=O)Nc2cccc(C(C)=O)c2)no1	.	?	.	3.16µM	?	?
O=C(O)COc1ccc(NC(=O)c2ccc3c(c2)C(=O)N(Cc2ccccc2)C3=O)cc1	/	17µM	/	.	.	.
CC(C)(C)c1ccccc1NC(=O)C1=COCCO1	/	.	/	.	.	.
Cc1ccc(C(=O)OCC(=O)N2CCc3ccccc32)cc1	.	6µM	.	?	?	.
CCc1cccc2c(C(=O)COC(=O)c3nccnc3N)c[nH]c12	/	15µM	/	.	?	?
CCOC(=O)C1=NN(c2ccccc2)C(=O)/C1=C\c1ccc(N(C)C)cc1	.	.	.	.	.	.
SMILES	SMN2 splice up	FLuc modulator	KinaseGlo FLuc	NPC1 prom act	Rab9 promoter act	ELG1 genotoxic
CCOc1ccc2c(c1)sc(=NC(=O)C1CC1)n2C	11.2µM	7.57µM	.	/	/	/
Cc1ccc(CNC(=O)CSc2cc(C)[nH]c(=O)n2)cc1	/	.	/	/	/	/
N/C(=N\OC(=O)c1ccncc1)c1cccc([N+](=O)[O-])c1	/	?	/	.	.	.
Cn1ccc(C(=O)Nc2ccc(Br)cc2Br)n1	5µM	3µM	.	3.5µM	3.2µM	4.6µM
CCN(CC)C(=O)[C@H]1C[C@H](CC(=O)NCCN2CCOCC2)C(=O)N2CCc3c([nH]c4ccc(Cl)cc34)[C@]12C	/	/	/	/	/	.
CC/C(=N\NC(=O)c1c(C)nc2ccccn12)c1ccccc1	/	.	/	.	.	.
Oc1ccc(-c2cc(-c3ccc(O)cc3)nc(-c3ccccc3)n2)cc1	/	.	/	.	.	.
O=C(CCN1C(=O)/C(=C/c2ccc3c(c2)OCO3)SC1=S)Nc1ccc(C(=O)O)cc1	/	9.53µM	/	.	.[1.84 µM]	.
Cc1cccc(NC(=O)CN(C)S(=O)(=O)c2ccc(Br)cc2)n1	.	.	.	.	.	.
Oc1[nH]c(N=C2N=c3ccccc3=N2)c2ccccc12	/	1.3µM	/	3.2µM	?	6.5µM
Cn1c(=S)n(/N=C/c2ccc3c(c2)OCO3)c2ccccc21	.	?	.	.	.	.
